Here are results for 37 compounds from the supplement of paper PMC8726507.

Structures are written as SMILES.

One assay deals with Plasmodium falciparum NF54-HGL (transmission to Anopheles stephensi). Put plainly: percentage of barcode signal found in uninfected mosquitoes (transmission-blocking activity); higher = stronger blocking of transmission to mosquito, active = 80 or more. The following applies: 10 µM; gametocyte preincubation time 24 h; readout time post-feed 8 days. As for the experimental part: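 The mixture was fed to Anopheles stephensi in 96-well plates as blood meals tagged with DNA-barcoded Asaia bacteria. Eight days later, mosquitoes were classed infected or uninfected by luminescence (mean + 5 SD of unfed controls). Barcodes were quantified by Luminex MagPlex-TAG in the pooled uninfected and infected Asaia cultures, background-corrected, and the score is % of barcode signal in uninfected mosquitoes = 100*Iu/(Iu+Ii).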
Take `CNC(=O)C1Cc2ccccc2N1C(=O)Cc1ccc(F)cc1` (configuration not stated): the “percentage of barcode signal found in uninfected mosquitoes” value (“percentage of barcode signal found” for short) is 27.5% (inactive). Same read-out and setting: the result for `CS(=O)(=O)c1cccc(-c2cnc3[nH]cc(-c4ccc(CCC(=O)O)cc4)c3c2)c1` reads 29.9% (inactive); that for `O=C(Nc1ccc(N2CCNCC2)nc1)c1oc(-c2ccccc2)nc1C(F)(F)F`, 79.2% (inactive); that for `Cc1ccc2cc(C3NC(=O)c4ccccc4N3)c(Cl)nc2c1` (configuration not stated), 71.8% (inactive). Same read-out and setting: to `CCOc1ccc2cc(-c3nn(C(C)(C)C)c(N)c3C(N)=O)cnc2c1` belongs 71.5% (inactive).

As to `N#Cc1nc(-c2ccccc2)oc1S(=O)(=O)c1ccc(Cl)cc1`, the “percentage of barcode signal found” value was 72.7% (inactive). The same measure, in the same setting: to `CC(C)n1ncc2c(C(=O)NCC(c3cccs3)N3CCOCC3)cc(-c3ccccc3)nc21` (configuration not stated) belongs 29.6% (inactive); to `NS(=O)(=O)c1cncc(-c2ccc3nccc(-c4cn[nH]c4)c3n2)c1`, 78.5% (inactive); to `COc1cc(NC(C)CCCN)c2ncccc2c1` (configuration not stated), 48.2% (inactive). The same measure, in the same setting: to `COc1ccccc1C(C)NCC(=O)Nc1cc(C(F)(F)F)ccc1Cl` (configuration not stated) belongs 11.8% (inactive). Consider `CCOC(=O)NC(=O)c1ccsc1NC(=O)c1nc2ccccc2s1`, for which the “percentage of barcode signal found” value is -0.298% (inactive).

Consider `O=C(NC1CC1)c1ccc(N2CCC(Cc3ccccc3)CC2)nc1`, for which the “percentage of barcode signal found” value was 77.8% (inactive). In the case of `c1ccc(-c2cc(N3CCCCC3)c3ccccc3n2)nc1`, the “percentage of barcode signal found” value was 53.1% (inactive). On the same count and under the same terms, to `CC(C)(C)c1cc(C(=O)Nc2cccnc2)cc(C(=O)Nc2cccnc2)c1` belongs 41.8% (inactive); to `CC1=Nc2ccc(Cl)cc2C(O)(c2ccc(C)cc2)N1CCN1CCCCC1` (configuration not stated), 83.9% (active). Take `CCOc1ccccc1C(=O)Nc1cccc(-c2nc3ncccn3c2C)c1`: the “percentage of barcode signal found” value is 78.8% (inactive). Still for that read-out and setting: to `CC(Oc1cccc(Cl)c1)C(=O)Nc1ccc2oc(-c3ccncc3)nc2c1` (configuration not stated) belongs 47.8% (inactive); to `C[C@H]1c2cccc(O)c2C(=O)C2=C(O)[C@]3(O)C(=O)C(C(N)=O)=C(O)[C@@H](N(C)C)[C@@H]3[C@@H](O)[C@@H]21`, 41.2% (inactive); to `Cc1ccc(NC(=O)c2nc[nH]c2C(=O)Nc2nc3ccccc3[nH]2)c(C)c1`, 73.8% (inactive).

The assay is the same for the next values; noted with them: 20 µM; gametocyte preincubation time 24 h; readout time post-feed 8 days.
Turning to `CC(=O)N(CCN(C(=O)c1ccc(F)cc1)c1ccccc1)c1ccccc1`, the “percentage of barcode signal found” value was 1.19% (inactive). Still for that read-out and setting: to `Nc1cccnc1Nc1ccc(Cl)cc1` belongs 54.5% (inactive). The same measure, in the same setting: the result for `N=C(N)Nc1ccc(-c2ccc(-c3ccc(NC(=N)N)cc3Cl)o2)c(Cl)c1` reads 39.3% (inactive); that for `CC(=O)NCC1CN(c2ccc(-c3ccc(CO)cc3)c(F)c2)C(=O)O1` (configuration not stated), 30.3% (inactive).

On to `CC(C)=CCC/C(C)=C\CNCCNC1C2CC3CC(C2)CC1C3` (configuration not stated), for which the “percentage of barcode signal found” value was 81.8% (active). Still for that read-out and setting: the result for `COc1ccc(-c2nn(C(C)C)c3ncnc(N)c23)cc1OC` reads 95.5% (active); that for `CNC(=O)CNc1nc(-c2ccccn2)nc2scc(-c3ccccc3)c12`, 69.6% (inactive); that for `COc1ccc(N(CCc2cccc(C)n2)C(C)=O)cc1`, 0.592% (inactive).

Consider `O=C(CN1CCOCC1)Nc1ccc2ncnc(Nc3ccc(OCc4cccc(F)c4)c(Cl)c3)c2c1`, for which the “percentage of barcode signal found” value was 1.6% (inactive). Same read-out and setting: the result for `CCC(C)NC(=O)c1ccc(NC(=O)C2(c3ccccc3)CCCC2)cc1` (configuration not stated) reads 47.5% (inactive). `O=C([C@@H](c1ccc(Cl)cc1)c1cccnc1)N1CCN(c2ccc(C(F)(F)F)cc2)CC1`: the “percentage of barcode signal found” value is -0.981% (inactive). Take `NC(=O)c1cc(-c2ccsc2)ccc1OCCOc1ccccc1`: the “percentage of barcode signal found” value is 12.1% (inactive). On the same count and under the same terms, the result for `c1ccc(Oc2ccc(-c3cc(CN4CCOCC4)[nH]n3)cc2)cc1` reads 3.15% (inactive). For `c1cc(C2=NCCN2)cc(-c2cc(-c3ccc(C4=NCCN4)cc3)no2)c1`, the “percentage of barcode signal found” value is 50% (inactive).

As to `O=C(Nc1ccccc1-c1nc2c(C(=O)O)cccc2o1)c1ccccc1`, the “percentage of barcode signal found” value was 27.2% (inactive).

As for `Nc1ncnc2c1c(-c1cnc3ccccc3c1)nn2CC1CCNCC1`, the “percentage of barcode signal found” value is -2.55% (inactive). On to `O=C(Nc1c(O)cccc1-c1nc2c(C(=O)O)cccc2o1)c1cc(-c2ccccc2)on1`, for which the “percentage of barcode signal found” value is 20.8% (inactive). The same measure, in the same setting: to `Cc1cc(C)c2cc(C(=O)NC3CCCCCCC3)[nH]c2c1` belongs 0.265% (inactive).
